PP1 counter: blocks human PP1-alpha phosphatase, a PP5 counter-screen. purified PP1alpha, OMFP fluorescence. 320,000 compounds, 0.9% hits. inhibition, % at 6.7 µM. AID 2235;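 active = inhibition above the mean inhibition of all tested compounds plus 3 SD, computed separately for each screening campaign, cut at about 15% in these data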
Mdm2 MdmX PPI: human Mdm2/MdmX binding inhibition; 330,000 compounds, 3% hits; inhibition, % at 8 µM; O15151+Q00987; SaOS-2 split-luciferase Mdm2/MdmX complementation, luminescence;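 active = inhibition of at least 50% at 8 µM in the primary screen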
Target sequence (O15151 whole entry, looked up): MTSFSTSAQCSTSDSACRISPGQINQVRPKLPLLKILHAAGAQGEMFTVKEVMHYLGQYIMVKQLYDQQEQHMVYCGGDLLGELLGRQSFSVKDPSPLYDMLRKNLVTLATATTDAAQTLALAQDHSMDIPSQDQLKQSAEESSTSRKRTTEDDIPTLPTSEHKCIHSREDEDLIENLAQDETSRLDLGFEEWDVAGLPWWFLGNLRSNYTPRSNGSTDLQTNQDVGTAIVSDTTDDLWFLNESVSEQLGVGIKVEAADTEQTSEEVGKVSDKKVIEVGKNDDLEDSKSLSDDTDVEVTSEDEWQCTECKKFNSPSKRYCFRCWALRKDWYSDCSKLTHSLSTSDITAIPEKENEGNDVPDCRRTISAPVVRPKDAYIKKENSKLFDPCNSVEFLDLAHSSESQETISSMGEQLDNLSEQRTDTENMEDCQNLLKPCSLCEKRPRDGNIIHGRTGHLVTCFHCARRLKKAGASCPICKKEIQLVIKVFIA
Target sequence (Q00987 whole entry, looked up): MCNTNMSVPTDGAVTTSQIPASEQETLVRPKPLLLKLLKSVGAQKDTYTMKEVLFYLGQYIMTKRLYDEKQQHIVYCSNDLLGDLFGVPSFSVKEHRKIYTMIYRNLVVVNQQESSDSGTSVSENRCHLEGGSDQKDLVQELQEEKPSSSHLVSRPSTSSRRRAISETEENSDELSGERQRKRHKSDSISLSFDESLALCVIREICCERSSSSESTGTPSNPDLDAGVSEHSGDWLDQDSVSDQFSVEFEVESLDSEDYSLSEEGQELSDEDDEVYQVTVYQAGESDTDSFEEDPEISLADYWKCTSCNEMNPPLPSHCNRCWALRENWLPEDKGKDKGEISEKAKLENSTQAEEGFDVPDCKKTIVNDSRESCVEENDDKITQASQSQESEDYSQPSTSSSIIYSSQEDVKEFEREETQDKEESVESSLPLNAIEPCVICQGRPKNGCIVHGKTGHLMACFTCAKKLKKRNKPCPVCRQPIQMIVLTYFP
Calb FLC: C. albicans growth modulation with fluconazole; 300,000 compounds, 0.57% hits; growth inhibition, % (test concentration not listed); C. albicans CaCi-2 (fluconazole-resistant clinical isolate) + fluconazole, Alamar Blue growth, 48 h;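 active = growth inhibition above about 58% in most replicates, limit read from the data, passing the limit was not always enough; inconclusive = exactly half the replicates above a set limit; inactive = most replicates below a set limit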;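 note: all wells also contain fluconazole at 8 µg/ml as a sub-toxic cotreatment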
PP5 inh: PP5 (human) phosphatase inhibition; P53041; purified PP5c, OMFP substrate fluorescence; inhibition, % at 6.7 µM; 320,000 compounds, 0.18% hits; AID 1987;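 active = inhibition above the campaign's mean inhibition across all tested compounds plus 3 SD, cut at about 9.5% in these data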
CSC inhib: cancer stem cell inhibition; 300,000 compounds, 1.1% hits; inhibition, % at 7.5 µM; cancer stem cell-like cells viability, luminescence; in the data active = inhibition above about 75%; inconclusive = no clear call, values can overlap the other calls; tested in HMLE shEcad cells
Beta apoptosis: beta cell apoptosis inhibition; INS-1E cytokine-induced death, ATP luminescence, 48 h; percent of positive-control rescue, neutral wells zero; AID 435005; 300,000 compounds, 0.8% hits; protection from apoptosis, % (test concentration not listed);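 active = Every replicate reaches about 75%, or at least half do and their mean reaches it too, limit read from the data; inconclusive = At least half of replicates reach the limit but their mean does not; inactive = Under half of replicates reach the limit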;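 note: higher means more ATP so stronger rescue from cytokine killing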
Mdm2 MdmX conf: confirmation of human Mdm2/MdmX interaction inhibitors. shares compounds with Mdm2 MdmX PPI. Mdm2-MdmX binding, luminescent assay. inhibition, % at 8 µM. 10,000 compounds, 55% hits. AID 489028; in the data active = inhibition above about 40%
Full FLuc ctr: inhibits full-length luciferase, flagging false Mdm2/MdmX hits. shares compounds with Mdm2 MdmX PPI. SaOS-2 full-length luciferase counterscreen, luminescence. inhibition, % at 8 µM. 6,200 compounds, 77% hits. AID 504607;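 active = mean inhibition at 8 µM reaching about 37%, which flags the compound as non-specific, limit read from the data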;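 note: p53-null SaOS-2 cells with luciferase driven by a doxycycline-inducible promoter; compound on cells about two nights before reading with doxycycline added after day one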
Large screens that a line does not name were inactive (follow-up assays come after a bar, where shown); ! = not active in a repeat. Shown are actives, neighbours in structure and some others; about 4.9% of the full set was active somewhere.

CCCCN(CC)CCNC(=S)Nc1ccc2nc(N3CCN(C)CC3)cc(C)c2c1	Mdm2 MdmX PPI 67 | Mdm2 MdmX conf 45 | Full FLuc ctr 75
CCSC1=NC2(CCCCC2)Nc2sc3c(c21)CCCC3	none
COc1ccc(-c2cn(-c3ccccc3)c(=S)[nH]2)cc1OC	Mdm2 MdmX PPI 94.4 | Mdm2 MdmX conf inactive
CC(NC(=S)NC1CCC(C(C)(C)C)CC1)c1ccccc1 (stereo not drawn)	none (no result: PP1 counter, PP5 inh)
Cc1ccc(Cn2nc(C)c(C(=O)NCC(c3cccs3)N3CCOCC3)c2Cl)cc1 (stereo not drawn)	none
CCCCOc1ccc(Br)cc1/C(C)=N/NC1=NCCN1	Mdm2 MdmX PPI 89 | Mdm2 MdmX conf 64 | Full FLuc ctr 39
COc1ccc(-c2cc(C(F)(F)F)n3ncc(C(=O)N4CCc5ccccc5C4)c3n2)cc1	Mdm2 MdmX PPI 54 | Mdm2 MdmX conf inactive
COc1ccc(NC(=O)CSc2nc3sc(C)c(C)c3c(=O)n2Cc2ccco2)cc1	Mdm2 MdmX PPI 87.3 (no result: CSC inhib) | Mdm2 MdmX conf inactive
NCC(=O)Nc1ccc(Cl)cc1C(=O)c1ccc[nH]1	Mdm2 MdmX PPI 64 (no result: PP1 counter, PP5 inh, CSC inhib, Beta apoptosis) | Mdm2 MdmX conf 66 | Full FLuc ctr 40
Cc1nc(/C(N)=N/OC(=O)c2c(-c3ccccc3Cl)noc2C)cs1	Mdm2 MdmX PPI 93 | Mdm2 MdmX conf 76 | Full FLuc ctr 96
C=CCN1C(=O)C(=O)N(Cc2nc3ccccc3s2)C1=O	none (no result: CSC inhib)
Cc1ccc(S(=O)(=O)Nc2cccc3cccnc23)cc1	Mdm2 MdmX PPI 99.1, CSC inhib 78.1 | Mdm2 MdmX conf 98.7 | Full FLuc ctr 51.9
c1ccc(-c2n[nH]c(-c3ccccn3)n2)cc1	none
COc1ccc(-n2nc(C(=O)NCC(=O)NCc3ccccc3OC)c3ccccc3c2=O)cc1	none
CC(C)Cn1c(N)c(C(=O)CSc2ccc3c(c2)OCCO3)c(=O)n(C)c1=O	Mdm2 MdmX PPI 52, Beta apoptosis 94 | Mdm2 MdmX conf 55 | Full FLuc ctr 41
COc1cc2c(cc1OC)C(c1cc(Br)ccc1F)N(C(=O)CCl)CC2 (stereo not drawn)	Mdm2 MdmX PPI 100.3 | Mdm2 MdmX conf 73.0 | Full FLuc ctr 55.5
COc1cc(-n2c(=O)c3ccccc3n(CC(=O)c3ccccc3)c2=O)cc(OC)c1OC	Mdm2 MdmX PPI 83 | Mdm2 MdmX conf inactive
CN1C[C@@H]2C(c3ccc(Cl)nc3)C3(c4ccc(C#N)cc4)CC2(C3)[C@H]1c1ccccc1 (stereo partly drawn)	none
Cc1ccc(N2CCN(C(=O)c3ccccc3)CC2)c(C)c1	none
C#CC[N+](C)(C)CCCCCCCCCC	Mdm2 MdmX PPI 70.7 | Mdm2 MdmX conf 67.6 | Full FLuc ctr 55.9
N#Cc1c(-c2ccccc2)cc(-c2cccs2)nc1SCC(=O)O	none
Cc1cccc([C@@H]2[C@@H]3C(=O)N(Cc4ccccc4)C(=O)[C@@H]3[C@]3(C)C(=O)N(c4ccc(C(F)(F)F)cc4)C(=O)N23)c1	Mdm2 MdmX PPI 84 | Mdm2 MdmX conf 74 | Full FLuc ctr inactive
CC(C)c1ccc(NC(=O)CSc2nc(=O)n(CCCN3CCOCC3)c3c2CCCC3)cc1	none (no result: Beta apoptosis)
CN(C)c1ccnc2c[cH-]cc12.[Fe].c1ccc(-[c-]2[c-](-c3ccccc3)[c-](-c3ccccc3)[c-](-c3ccccc3)[c-]2-c2ccccc2)cc1 (stereo not drawn)	Mdm2 MdmX PPI 98 | Mdm2 MdmX conf 78 | Full FLuc ctr 37!
Cc1ccc(C(=O)C(C)OC(=O)CN2C(=O)NC3(CCCC3)C2=O)cc1C (stereo not drawn)	none (no result: Beta apoptosis)
CCOC(=O)C(=CNc1cc(OC)ccc1-n1cccc1)C(=O)OCC	none
CCOC(=O)N1CCN(C(=O)c2ccc(Cn3c(=S)[nH]c4ccc(Br)cc4c3=O)cc2)CC1	Mdm2 MdmX PPI 55 | Mdm2 MdmX conf inactive
Cc1ccc(C(C(=O)NCc2ccco2)N(C(=O)CNC(=O)c2cccs2)c2c(C)cc(C)cc2C)cc1 (stereo not drawn)	Mdm2 MdmX PPI 87.0 | Mdm2 MdmX conf 52.9 | Full FLuc ctr 43.2
Cc1ccc(NC(=O)c2ccc(=O)[nH]n2)cc1S(=O)(=O)Nc1ccc(SC(F)F)cc1	none (no result: PP1 counter, Calb FLC, PP5 inh)
CCN(CC)C(=O)Cn1ccc(NC(C)=O)nc1=O	none
C/C(=N\NC(=O)c1nnn(-c2nonc2N)c1CN(C)c1ccccc1)c1ccccc1O	Mdm2 MdmX PPI 69, CSC inhib 98, Beta apoptosis 90 | Mdm2 MdmX conf 76 | Full FLuc ctr inactive
Cc1cc(-c2ccc(C)c(S(=O)(=O)NCC3CCN(Cc4ccc(F)cc4)CC3)c2)on1	none (no result: CSC inhib)
CCOc1ccc(S(=O)(=O)N2CCN(C(=O)c3ccc(C)c(S(=O)(=O)N4CCOCC4)c3)CC2)cc1	none (no result: PP1 counter, Calb FLC, PP5 inh)
COC(=O)[C@@]1(Cc2ccc(F)cc2)[C@H]2c3cc(C(=O)N4CCCC4)n(CCCNc4ncc(C(F)(F)F)cc4Cl)c3C[C@H]2CN1C(=O)c1ccccc1	Mdm2 MdmX PPI 62.0 | Mdm2 MdmX conf inactive
O=[N+]([O-])c1cccnc1S(=O)(=O)c1ccccc1	Mdm2 MdmX PPI 92, Calb FLC 92 | Mdm2 MdmX conf 65 | Full FLuc ctr 58
O=c1[nH]c2cc3c(cc2cc1C(c1nnnn1Cc1ccccc1)N1CCCc2ccccc21)OCO3 (stereo not drawn)	Mdm2 MdmX PPI 100 (no result: Beta apoptosis) | Mdm2 MdmX conf inactive
COc1ncnc2c1sc1nc(-c3ccccc3)c3c(c12)CCCC3	none
O=[N+]([O-])/C(=C\Nc1ccc(F)cc1F)S(=O)(=O)c1ccccc1	none
COc1ccc(C2CC(O)(c3ccccc3)Oc3c(C)ccc(C)c32)cc1 (stereo not drawn)	Mdm2 MdmX PPI 51 (no result: PP1 counter, PP5 inh, CSC inhib) | Mdm2 MdmX conf inactive
CCOc1ccc(C2C=C(c3ccccc3)Nc3nnnn32)cc1 (stereo not drawn)	none
COc1ccc(N2CCN(C(=O)C(Cc3ccccc3)n3cccc3)CC2)cc1 (stereo not drawn)	none
CCOc1ccc(NS(=O)(=O)c2cc(NC(=O)c3cccc(C)c3)ccc2Cl)cc1	Mdm2 MdmX PPI 51.1 | Mdm2 MdmX conf 45.8 | Full FLuc ctr 78.9
O=C(NC(=S)/C(=C1\CCCCCN1)[N+](=O)[O-])c1ccccc1	Mdm2 MdmX PPI 85 (no result: PP1 counter, Calb FLC, PP5 inh) | Mdm2 MdmX conf 79 | Full FLuc ctr 142
COc1ccc(OC)c(S(=O)(=O)N2CCC(C(=O)NC3CCCCCC3)CC2)c1	none
CCCn1c(N2CCN(C(=O)Nc3ccc(Cl)cc3)CC2)nc2ccccc21	none
O=C(NCCc1c[nH]c2ccccc12)C(=O)NCC1OCCN1S(=O)(=O)c1ccc(Cl)cc1 (stereo not drawn)	Mdm2 MdmX PPI 51 | Mdm2 MdmX conf 49 | Full FLuc ctr 37
COc1cc(CNCCc2ccc(S(N)(=O)=O)cc2)ccc1OCc1ccc(Cl)cc1	Mdm2 MdmX PPI 54 | Mdm2 MdmX conf 40 | Full FLuc ctr 69
O=C(C1=C[C@H](C2CCCCC2)C[C@H](OCc2ccc(CO)cc2)O1)N1CCN(Cc2ccc3c(c2)OCO3)CC1	Mdm2 MdmX PPI 52 (no result: Beta apoptosis) | Mdm2 MdmX conf inactive
COc1ccc(Cl)cc1Nc1nc2ccc(C)cc2n2cnnc12	Mdm2 MdmX PPI 55 | Mdm2 MdmX conf inactive

Screening results deposited in PubChem BioAssay by several laboratories.
